# Shown are actives, neighbours in structure and some others; about 1.6% of the full set was active somewhere.
# HUVEC tox TNFa = HUVEC cytotoxicity counter-screen, TNF alpha stimulated; actives 0.17% (n = 93,000); HUVEC TNFalpha-stimulated, Hoechst cell count, imaging; cell count reduction, % at 2 µM;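 active means cell count reduction exceeding the screen mean by over 5 SD, scaled to untreated wells per plate, cut at about 78% in these data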;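 further: cells counted after 24 h of TNF alpha exposure following the 1 h pretreatment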
# NFkB transloc pot = enhances IL-1B driven NFkB nuclear translocation; HUVEC IL-1B NFkB p65 nuclear translocation imaging; actives 0.3% (n = 94,000); activation, % at 2 µM;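 active means activation above 40%, about the mean plus 3 SD, also judged a hit on visual image review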;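 further: percent activation is computed from the nuclear over cytoplasmic p65 intensity ratio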
# IL1B cytotox = toxic to HUVEC cells under IL-1B stimulation; HUVEC cell count loss, Hoechst imaging, IL-1B stimulated; cell count reduction, % at 2 µM; AID 845; actives 0.41% (n = 94,000);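 active means cell count reduction more than 3 SD above the screen-wide mean, cut at about 70% in these data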;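 further: normalized per plate to untreated control cells as the no-loss baseline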
# F-actin modifier = alters cytoskeleton assembly in HUVEC cells | HUVEC TNFa F-actin phalloidin imaging, high content | inhibition, % at 2 µM | actives 0.18% (n = 91,000) | AID 836;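 active means inhibition above the batch mean plus 3 SD and confirmed as a hit by visual image inspection, cut at about 30% in these data, passing the limit was not always enough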
# NFkB transloc inh = blocks IL-1B driven NFkB nuclear translocation in HUVEC cells. HUVEC IL-1B NFkB p65 nuclear translocation imaging. inhibition, % at 2 µM. actives 0.43% (n = 94,000);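 active means inhibition above about 30% together with a positive call from visual inspection of the well image, limit read from the data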;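 further: nuclear over cytoplasmic p65 intensity ratio measured by imaging; 0% = IL-1B stimulated DMSO wells and 100% = unstimulated DMSO wells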
# VCAM1 TNFa inh = reduces TNF alpha induced VCAM1 expression in HUVEC; HUVEC TNFa-induced VCAM-1 immunofluorescence, high-content imaging; actives 0.48% (n = 95,000); inhibition, % at 2 µM;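 active means inhibition above the batch mean plus 3 SD, with images confirmed as a hit by eye, cut at about 37% in these data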;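 further: 0% = TNF-stimulated DMSO wells and 100% = unstimulated control wells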
# Numbers without * were called inactive; · = no result shown.
SMILES,HUVEC tox TNFa,NFkB transloc pot,IL1B cytotox,F-actin modifier,NFkB transloc inh,VCAM1 TNFa inh
CC1=C(C(=O)Nc2ccc(C)cc2C)C(c2ccc(C)o2)NC(=O)N1 (stereo not drawn),4.2,6.9,1.6,-9.0,-6.9,7.1
O=C(OCCN1C(=O)c2ccccc2C1=O)c1cc2ccccc2o1,-21.7,45.3*,-14.6,11.7,-45.3,15.7
Cc1nn(C(=O)Cn2ccc([N+](=O)[O-])n2)c(C)c1Br,-3.7,1.8,-3.1,0.7,-1.8,-1.1
CCCCOC(=O)Nc1ccc(C)c(Cl)c1,-8.8,-27.9,90.7*,-11.0,27.9,-2.9
O=C(Nc1cccc(NC(=O)c2ccc(-c3ccc(Br)cc3)o2)c1)c1ccco1,-11.0,31.9,-33.7,-10.9,-31.9,-24.4
CS(=O)(=O)c1nc(-c2cccs2)cc(C(F)(F)F)n1,8.3,-30.6,0.0,1.6,30.6*,-0.2
Cc1ccc(-n2c(Cn3cnc4ccccc43)nnc2SCC(=O)O)cc1,-18.3,7.2,-33.3,18.2,-7.2,-39.1
CC(C)(C)c1ccc(CN2C3=NCCCN3c3ccccc32)cc1,-17.1,-21.3,75.4*,-3.4,21.3,6.4
COc1ccc(NC(=O)N2CCn3c2nc2ccccc23)cc1,5.7,-19.1,2.3,-38.2,19.1,58.0*
CC(C)CC(c1nnnn1Cc1ccccc1)N1CCC(C(N)=O)CC1 (stereo not drawn),6.2,58.0*,-2.0,-16.9,-58.0,19.3
Cc1nn(-c2cc(C)c3ccccc3n2)c2c1C1C(C2)C1(C)C (stereo not drawn),12.0,35.4,-40.6,-6.7,-35.4,59.9*
COC(=O)c1oc2ccc(Br)cc2c1-n1cccc1,-3.6,-39.6,-80.9,-16.9,39.6*,-2.6
Cc1ncsc1CCSc1nc2ccccc2c(=O)n1C,-12.0,-27.5,79.7*,-4.4,27.5,-5.7
Cc1ccc(NC(=O)NCCCc2ccccc2)cc1,-13.6,-5.8,-27.3,11.4,5.8,8.7
Cc1ccc(C2CC(C(F)F)n3ncc(C(=O)Nc4c(C)nn(Cc5c(F)cccc5Cl)c4C)c3N2)cc1 (stereo not drawn),-7.8,4.0,16.5,5.4,-4.0,5.4
Cn1c(C(O)c2ccc3c(c2)OCO3)nc2ccccc21 (stereo not drawn),-10.8,-98.1,84.0*,12.2,98.1*,-5.5
CC[n+]1c(/C=C/C=C/N(C(C)=O)c2ccccc2)sc2ccccc21,5.8,-57.4,2.7,-5.0,57.4*,-36.7
COC(=O)Nc1ccc(OCc2ccccc2)cc1,-8.5,-4.9,19.3,0.5,4.9,17.7
C=CCNC(=O)c1ccc(C(=O)c2ccccc2)cc1,-17.1,-6.6,4.6,2.4,6.6,-41.3
Cc1cc2ccccc2c(=O)n1CC(=O)N1CCN(c2cccc(Cl)c2)CC1,·,1.9,-4.8,·,-1.9,·
CCC(=O)N1CCc2cc(S(=O)(=O)Nc3ccc4c(c3)OCCO4)ccc21,0.4,-24.9,-16.7,-14.5,24.9,-1.9
O=C(NCCCO)c1ccc2[nH]c3c(c2c1)CCCC3,-11.6,82.9*,-14.4,2.4,-82.9,26.2
CSc1ccc(S(=O)(=O)Nc2ccc3c4c(cccc24)CC3)cc1,17.5,-9.4,22.1,-45.8,9.4,43.6*
COc1cc(C2C(C#N)=C(C)NC3=C2C(=O)c2ccccc23)cc(OC)c1OC (stereo not drawn),63.0,-22.2,68.6,-10.2,22.2,89.1*
CCCN1Cc2cccc(C(=O)N3CCN(c4ccccc4)CC3)c2C1=O,-0.4,32.2,94.3*,-7.2,-32.2,13.8
SMILES,HUVEC tox TNFa,NFkB transloc pot,IL1B cytotox,F-actin modifier,NFkB transloc inh,VCAM1 TNFa inh
COCCn1cnnc1SCC(=O)Nc1ccccc1C(=O)Nc1ccc2c(c1)OCO2,-8.1,-6.6,-13.8,10.7,6.6,-1.8
O=C(CSc1ccc2ccccc2c1)Nn1cnnc1,-25.8,49.7*,7.1,·,-49.7,-4.4
CC(C)Oc1ccccc1C1CC(=O)Nc2cc3c(cc21)OCCO3 (stereo not drawn),45.5,-9.1,11.8,2.3,9.1,86.4*
CCOC(=O)c1sc(NC(=O)/C=C/c2cnn(C)c2C)c(C(=O)OC(C)C)c1C,-1.9,15.6,14.7,13.6,-15.6,-3.3
CCC(C)C1C(C#N)=C(N)Oc2n[nH]c(-c3ccccc3)c21 (stereo not drawn),29.4,-3.4,0.3,-11.1,3.4,55.9*
Cc1cc(NC(=O)CCC(=O)N(Cc2ccco2)C2(C(=O)NC3CCCCC3)CCN(C)CC2)no1,-1.6,-99.4,86.7*,-32.6,99.4*,3.1
COc1cc(SC)ccc1C(=O)Nc1ccc2c(c1)OCCO2,-18.3,44.8*,-38.1,-0.7,-44.8,-18.1
COc1ccc(N2CCN(c3ncnc4c3cnn4-c3ccc(C)cc3C)CC2)cc1,-20.2,-5.5,-25.5,-14.9,5.5,6.7
N/C(=N\OS(=O)(=O)c1ccc(Br)cc1)c1ccncc1,7.2,-35.0,-18.6,-16.5,35.0*,-8.1
Cc1ccc(CNC(=O)Cn2ccc3ccccc3c2=O)o1,67.7,10.6,6.2,35.8*,-10.6,-13.7
Cc1cc(-n2nnc3ccccc32)nc2ccccc12,0.8,4.3,-22.0,-15.5,-4.3,11.9
COc1ccc(CN2CC(C(=O)N3CCOCC3)CC2=O)cc1 (stereo not drawn),-8.0,1.8,-2.9,0.7,-1.8,-8.4
O=C(CSc1ccc(Cl)cc1)Nn1cnnc1,-13.5,4.7,17.5,-30.3,-4.7,13.4
C=CCn1c(SCC(=O)Nc2cc(C)on2)nc2sc3c(c2c1=O)CCCC3,-12.1,-23.2,-12.2,-2.1,23.2,-24.9
Cc1cccc(OCC(=O)Nc2cc(C)ccc2O)c1,-4.2,1.0,0.0,-8.9,-1.0,57.7*
COC(=O)CCS(=O)(=O)c1nc(-c2ccccc2)cc(C(F)(F)F)n1,-1.4,-36.9,-3.7,-6.0,36.9*,33.4
CCCCn1cnc2c1c(=O)[nH]c(=O)n2CCCC,-51.5,-7.4,-11.4,34.8*,7.4,0.3
c1ccc(Cn2cnc3ccccc32)cc1,2.1,-3.3,94.8*,5.5,3.3,-2.6
COC(=O)CNC(=O)Cn1ccc2ccccc2c1=O,-27.8,-19.6,-3.6,49.1,19.6,-1.0
CC1(C)Cc2c(sc(NC(=O)C(C)(C)C)c2C#N)C(C)(C)N1,89.1*,20.9,-29.8,76.2*,-20.9,-13.3
CC(C)COc1ccc(CSCCNC(=S)Nc2ccccc2)cc1,7.0,2.8,-1.2,-15.9,-2.8,11.8
Cc1noc(C)c1S(=O)(=O)NCCN1CCN(c2ccccc2)CC1,16.8,-31.2,10.5,-27.8,31.2*,-11.3
Cc1ccc(Nc2nnns2)cc1,-14.9,-38.2,-14.2,11.0,38.2*,-4.5
Cc1ccc(C2Oc3ccccc3C3=C2C(c2cccs2)n2ncnc2N3)cc1 (stereo not drawn),-30.5,-7.1,87.6*,11.5,7.1,3.5
